A selection: hits, their analogues and other compounds. The true share with any hit is near 5.1%.
MPTP inh – blocks calcium-induced mitochondrial swelling; isolated mouse mitochondria, Ca2+ swelling absorbance, 30 min; inhibition, % at 10 µM; 1.4% of 360,000 active; AID 602449;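 active means inhibition of 50% or more, scaled per plate between neutral and stimulator controls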;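 further: 0% = DMSO wells given calcium and 100% = 1 mM EGTA wells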
ANO1 block – blocks the mouse calcium-activated chloride channel TMEM16A | HEK293 TMEM16A/YFP iodide influx fluorescence, ionomycin | normalized B-score (activity score, 25-100; higher = stronger inhibition) at 10 µM | 1.2% of 310,000 active | AID 588511;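 active means ratio plate-corrected score three or more library SD toward inhibition, starting fluorescence score within five deviations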;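 further: score derived from kinetic fluorescence span divided by baseline fluorescence per well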
GRIN3A LBD mod – NR3A (human) ligand-binding domain modulation; NR3A LBD differential scanning fluorimetry, Tm shift; 0% = protein alone, 100% = glycine-bound protein; Tm shift relative to glycine control, % at 25 µM; 2.5% of 340,000 active; AID 1259313;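 active means melting temperature shift of at least 10% of the positive control shift, at one fixed dose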
CRFBP-R2 block – CRF-BP/CRF-R2 complex antagonism; HEK293 CRF-R2/CRF-BP, CRF-induced calcium fluorescence; inhibition, % at 11.8 µM; 0.59% of 350,000 active; AID 588475;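 active means inhibition of the ligand-induced calcium signal above about 50% at the single tested concentration, limit read from the data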
CRFBP-R2 agonist – CRF-BP/CRF-R2 complex agonism; AID 588473; activation, % at 13.2 µM; HEK293 CRF-R2/CRF-BP, calcium dye fluorescence (FLIPR); percent of saturating CRF peptide response; 0.46% of 350,000 active;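 active means activation of at least 50%, plus an integration ratio under a set limit after plate pattern correction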;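 further: plate controls were neutral control wells without compound for no effect and CRF at EC100 for full effect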
ANO1 activ – activates or potentiates the mouse TMEM16A chloride channel. Q8BHY3. HEK293 TMEM16A/YFP-H148Q/I152L, iodide quench fluorescence; hits give low values. B-score at 10 µM. 0.3% of 340,000 active. AID 623877;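 active means fluorescence-ratio B-score plate-corrected deviation score at least 3 library SD below zero, with starting fluorescence score within 5 deviations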;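 further: channel opened by trigger with iodide after compound preincubation; score built on the fluorescence ratio of max minus min over baseline; more negative score means more quench and so TMEM16A activation or potentiation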
TMEM16A reconf – reconfirmed blocker of mouse TMEM16A calcium-activated chloride channel; HEK293 TMEM16A/YFP-H148Q, iodide quench fluorescence; ionomycin added to raise cell calcium; shares compounds with ANO1 block; inhibition, % at 10 µM; 39% of 2,300 active;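 active means mean duplicate percent inhibition, scaled so buffer wells are 0 and the reference blocker 100, over three buffer SD above buffer mean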
TMEM16A Ca cntr – alters calcium mobilization in TMEM16A HEK293 cells, counter-screen; calcium response (% of ionomycin), % at 10 µM; shares compounds with ANO1 block; TMEM16A/YFP HEK293, Fluo4 calcium mobilization; AID 652231; 2% of 2,300 active;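 active means duplicate-averaged calcium signal over 20% of the ionomycin maximum, relative to buffer baseline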;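 further: each well's signal is peak minus trough fluorescence divided by its pre-addition baseline; 0% = buffer wells and 100% = ionomycin wells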
YFP-HEK293 quench – parental YFP-HEK293 iodide quench counter-screen activity. shares compounds with ANO1 block. ionomycin. YFP ratio F(max-min)/F0 at 10 µM. 2,300 tested, under 10 active. AID 652233;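 active means yellow fluorescent protein signal ratio exceeding the buffer control mean by over 5 SD of those controls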;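 further: ratio is mean of duplicate wells from kinetic YFP trace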
ClC-1 inh – selectivity of TMEM16A inhibitors: inhibition of rat ClC-1 chloride channel | shares compounds with ANO1 block | CHO ClC-1-YFP, iodide influx fluorescence quench; iodide control reads 0, buffer control 100 | ratio percent, % at 10 µM | 2,300 tested, under 10 active;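 active means duplicate-mean ratio percent above the mean of iodide-only control wells, which defines zero, plus 5 of their SD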;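 further: higher percent means stronger block of ClC-1 iodide influx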
MPTP counter – membrane potential counter-screen of mitochondrial pore inhibitors. 78% of 5,000 active. isolated mitochondria, Rhodamine 123 fluorescence. shares compounds with MPTP inh. inhibition, % at 10 µM; in the data active means inhibition above about 22%;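 further: 0% = DMSO vehicle and 100% = positive control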
MPTP swell DR – MPTP inhibition, dose response swelling confirmation; shares compounds with MPTP inh; isolated mitochondria swelling, absorbance; IC50, µM; 58% of 780 active; AID 651561; in the data active means IC50 below about 20 µM
MPTP cs DR – counter-screen for mitochondrial permeability transition pore inhibitors, dose response. 49% of 780 active. isolated mitochondria counterscreen, fluorescence read-out. IC50, µM. shares compounds with MPTP inh; in the data active means IC50 below about 80 µM
Numbers without * were called inactive; i = inactive; x = not tested or not shown.

SMILES	MPTP inh	ANO1 block	GRIN3A LBD mod	CRFBP-R2 block	CRFBP-R2 agonist	ANO1 activ	TMEM16A reconf	TMEM16A Ca cntr	YFP-HEK293 quench	ClC-1 inh	MPTP counter	others
COc1cccc(CNc2nc3cc(-c4cscc4C)sc3c(=O)n2C)c1	1	x	x	x	x	x	x	x	x	x	x
CN(C)S(=O)(=O)c1cc(NC(=O)COC(=O)Cc2cccc3ccccc23)ccc1Cl	21	25*	7	8	1	i	i	i	-0.94	-4	x
COc1ccc(C)cc1-n1nnnc1SCc1cc(=O)n2cc(C)ccc2n1	52*	25*	1	-6	0	i	i	i	-0.97	-16	3	MPTP swell DR=i;MPTP cs DR=21*
CNC(=O)Nc1ccc(Cn2cc(C(F)(F)F)ccc2=O)cc1	0	i	1	6	1	i	x	x	x	x	x
CC(C)c1ccc2c(c1)CCC1C(C)(CN)CCCC21C (stereo unspecified)	5	i	-1	-20	7	i	x	x	x	x	x
CCN(CC)S(=O)(=O)c1ccc(Oc2ccc(S(=O)(=O)N(CC)CC)cc2)cc1	97*	100*	0	-12	4	i	i	i	-1.1	-22	89*
CO/N=C/C(C#N)c1ncc(C(F)(F)F)cc1Cl (stereo unspecified)	99*	25*	-6	77*	49	i	16%*	i	-0.84	-8	92*
Nc1ncnc2c1ncn2[C@@H]1O[C@H](CNCc2ccc(-c3cc(C(F)(F)F)ccc3Cl)o2)[C@@H](O)[C@H]1O	-1	x	-2	4	-2	x	x	x	x	x	x
COCC1CCN(C(=O)c2cc(COc3ccc4ncccc4c3)on2)CC1	74*	25*	1	12	2	i	32%*	i	-0.89	-13	81*
COc1ccc(CNS(=O)(=O)CCNCCc2ccccc2)cc1	-1	x	-4	9	-3	x	x	x	x	x	x
O=C(Nc1cccc(C(F)(F)F)c1)c1cccnc1NCCc1ccccc1	80*	25*	28*	-132	1	i	i	i	-1.1	-5	70*
Cc1ccc(C(=O)OCC(=O)Nc2cc(C(C)(C)C)no2)c(C)c1	0	x	-10	-11	5	i	x	x	x	x	x
COc1ccc(-c2noc(CCC(=O)NCCCN3CCN(c4ccc(F)cc4)CC3)n2)cc1	23	i	-2	-8	4	i	x	x	x	x	x
Cc1ccc(C)c(S(=O)(=O)C(C#N)c2nc3ccccc3nc2N2CC(C)OC(C)C2)c1 (stereo unspecified)	78*	25*	1	-18	-1	i	18%*	i	-1	-18	76*
Cc1cc(=O)oc2cc(OCC(O)CN3CCc4ccccc4C3)ccc12 (stereo unspecified)	4	25*	-1	0	0	i	i	i	-1.3	-8	x
CCOC(=O)CC1CCCCN1C(=O)c1cc(COc2cccc3cnccc23)on1 (stereo unspecified)	102*	25*	0	-15	0	i	46%*	i	-1.1	-18	112*
CC(C)c1ccc(OCc2ccc(C(=O)N3CCCC3)o2)cc1	84*	25*	-1	-17	-2	i	53%*	i	-1.1	-15	12	MPTP swell DR=12*;MPTP cs DR=18*
CC1CCN(C(=O)c2cc(-c3ccc4c(c3)OCO4)on2)CC1	1	i	0	7	-2	i	i	i	-0.94	2	x
CC(O)c1nc2ccc(C(=O)O)cc2[nH]1 (stereo unspecified)	1	i	-2	17	2	i	x	x	x	x	x
Cc1c(C(=O)Nc2nonc2-c2ccc(F)cc2)oc2ccc(F)cc12	81*	25*	6	14	-1	i	40%*	i	-0.88	-16	84*
CC(=O)[C@H]1CC[C@H]2[C@@H]3CC=C4C[C@@H](O)CC[C@]4(C)[C@H]3CC[C@]12C	1	i	0	-4	-1	i	x	x	x	x	x
CSc1ccccc1OCc1cc(C(=O)N2CCC(c3ccncc3)CC2)no1	60*	100*	x	x	x	i	i	i	-1.2	-20	91*
C=CCNc1ncnc2c1[nH]c1ccc(Cl)cc12	89*	100*	-3	11	17	i	58%*	i	-0.97	-28	94*
CC1CCN(C(=O)CSC2=NS(=O)(=O)c3cc(F)ccc3N2)CC1	2	i	-2	-9	0	i	x	x	x	x	x
Cc1cccc2nc(CNC(=O)CC3C(=O)NCCN3Cc3cccc(F)c3)cn12 (stereo unspecified)	0	i	1	-2	2	i	x	x	x	x	x
O=C(NC1CCCC1)c1cc(COc2ccc3ncccc3c2)on1	95*	25*	2	-3	-1	i	i	i	-1.1	-22	94*
COC(=O)c1scc(C#N)c1N/N=C(\C#N)S(=O)(=O)c1ccc(Cl)cc1	67*	25*	5	37	23	i	i	i	-1	-24	84*
CCOC(=O)c1c(NC(=O)CSc2nnc(-c3ccccc3C)n2C)sc(C(C)=O)c1C	84*	25*	-1	-28	0	i	i	i	-0.79	-12	67*
N#Cc1c(NC(=O)Cn2c(=O)oc3ccccc32)oc(-c2ccccc2)c1-c1ccccc1	95*	25*	11*	-2	-1	i	28%*	i	-0.94	-12	44*
CN(Cc1cn(C)nc1-c1ccc(Oc2ccccc2)cc1)Cc1cnc2ccccn12	69*	25*	-5	6	-1	i	24%*	22%*	-1.2	-13	57*
